# Results reported in PubChem BioAssay AID1159580 (chemical genetic matrix, 2015).
# The whole screen tested about 5,500 compounds, of which about 2,000 (36%) were called active. Another 18% or so got no clear call; they are omitted. The list shows a part of the results. Unmarked numbers belong to inactive results. Rule as the data show it: active = normalized growth mostly below about 0.91 (no sharp cut-off); inconclusive = no clear call, values can overlap the other calls; inactive = mostly above about 0.92.
# Assay: chemical genetic growth profiling, strain panel (AID 1159580);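 also: tested at 20 µM; growth read once vehicle control cultures reached saturation at 30 °C; 1 = growth at the plate median or of vehicle wells; lower values mean less growth of the strain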
# Conditions: growth OD
# [1] = S. cerevisiae deletion strains, locus YBR229C, strain ROT2, active compounds read low
# [2] = S. cerevisiae deletion strains, locus YDL101C, strain DUN1, active compounds read low
# [3] = S. cerevisiae deletion strains, locus YJR043C, strain POL32, active compounds read low
# [4] = S. cerevisiae deletion strains, locus YJR075W, strain HOC1, active compounds read low
# [5] = S. cerevisiae deletion strains, locus YLR039C, strain RIC1, active compounds read low
# [6] = S. cerevisiae deletion strains, locus YLR262C, strain YPT6, active compounds read low
# [7] = S. cerevisiae deletion strains, locus YMR307W, strain GAS1, active compounds read low
smiles,measurement,setting,value
Cc1ccc(/C(C#N)=C2C=C/C(=N/O)C(Cl)=C\2Cl)cc1,normalized growth,"S. cerevisiae deletion strains, locus YAL013W, strain DEP1, active compounds read low",0.953
same,normalized growth,[1],0.961
same,normalized growth,"S. cerevisiae deletion strains, locus YCL061C, strain MRC1, active compounds read low",0.965
same,normalized growth,[2],0.983
same,normalized growth,"S. cerevisiae deletion strains, locus YDR150W, strain NUM1, active compounds read low",0.963
same,normalized growth,"S. cerevisiae deletion strains, locus YEL061C, strain CIN8, active compounds read low",0.959
same,normalized growth,"S. cerevisiae deletion strains, locus YGR078C, strain PAC10, active compounds read low",0.975
same,normalized growth,"S. cerevisiae deletion strains, locus YHR030C, strain SLT2, active compounds read low",0.631 (active)
same,normalized growth,"S. cerevisiae deletion strains, locus YHR087W, strain rtc3, active compounds read low",1
same,normalized growth,[3],1.01
same,normalized growth,[4],1
same,normalized growth,[5],0.865
same,normalized growth,"S. cerevisiae deletion strains, locus YLR058C, strain SHM2 (second series), active compounds read low",0.999
same,normalized growth,"S. cerevisiae deletion strains, locus YLR085C, strain ARP6, active compounds read low",0.825
same,normalized growth,[6],0.816 (active)
same,normalized growth,"S. cerevisiae deletion strains, locus YML094W, strain GIM5, active compounds read low",0.973
same,normalized growth,"S. cerevisiae deletion strains, locus YMR219W, strain ESC1, active compounds read low",0.991
same,normalized growth,"S. cerevisiae deletion strains, locus YMR263W, strain SAP30, active compounds read low",0.984
same,normalized growth,[7],0.721
same,normalized growth,"S. cerevisiae deletion strains, locus YNL153C, strain GIM3, active compounds read low",0.962
same,normalized growth,"S. cerevisiae deletion strains, locus YNL298W, strain CLA4 (second series), active compounds read low",0.885
same,normalized growth,"S. cerevisiae deletion strains, locus YNL322C, strain KRE1, active compounds read low",0.98
same,normalized growth,"S. cerevisiae deletion strains, locus YNR030W, strain Alg12, active compounds read low",0.877 (active)
same,normalized growth,"S. cerevisiae deletion strains, locus YPL055C, strain LGE1, active compounds read low",0.949
same,normalized growth,"S. cerevisiae deletion strains, locus YPL241C, strain CIN2, active compounds read low",0.952
same,normalized growth,"S. cerevisiae deletion strains, locus YPR135W, strain CTF4, active compounds read low",0.681
same,normalized growth,"S. cerevisiae strains, strain wild type, active compounds read low",0.929
C/C=C(\C)C(=O)OC1[C@@H]2C=C3C4CC(=O)O[C@@H](c5ccoc5)[C@]4(C)CCC3[C@@](C)(C2=O)[C@@H](C(O)C(=O)OC)C1(C)C (stereo not given in full),normalized growth,"S. cerevisiae deletion strains, locus YBR021W, strain FUR4, active compounds read low",1
same,normalized growth,[1],0.997
same,normalized growth,"S. cerevisiae deletion strains, locus YCL029C, strain bik1, active compounds read low",1.01
same,normalized growth,"S. cerevisiae deletion strains, locus YDL035C, strain GPR1, active compounds read low",0.994
same,normalized growth,"S. cerevisiae deletion strains, locus YDL074C, strain BRE1, active compounds read low",1.03
same,normalized growth,[2],1.01
same,normalized growth,"S. cerevisiae deletion strains, locus YDL134C, strain PPH21, active compounds read low",1.01
same,normalized growth,"S. cerevisiae deletion strains, locus YDL185W, strain tfp1, active compounds read low",1.02
same,normalized growth,"S. cerevisiae deletion strains, locus YDL192W, strain arf1, active compounds read low",1.01
same,normalized growth,"S. cerevisiae deletion strains, locus YDR101C, strain arx1, active compounds read low",1.01
same,normalized growth,"S. cerevisiae deletion strains, locus YDR162C, strain NBP2, active compounds read low",1.01
same,normalized growth,"S. cerevisiae deletion strains, locus YDR318W, strain mcm21, active compounds read low",1.02
same,normalized growth,"S. cerevisiae deletion strains, locus YDR388W, active compounds read low",1.02
same,normalized growth,"S. cerevisiae deletion strains, locus YDR502C, strain sam2, active compounds read low",1.03
same,normalized growth,"S. cerevisiae deletion strains, locus YER110C, active compounds read low",1.01
same,normalized growth,"S. cerevisiae deletion strains, locus YER155C, strain BEM2, active compounds read low",1
same,normalized growth,"S. cerevisiae deletion strains, locus YER167W, strain BCK2, active compounds read low",0.994
same,normalized growth,"S. cerevisiae deletion strains, locus YGL078C, strain dbp3, active compounds read low",1.03
same,normalized growth,"S. cerevisiae deletion strains, locus YGL086W, strain mad1, active compounds read low",1.01
same,normalized growth,"S. cerevisiae deletion strains, locus YGL248W, strain PDE1, active compounds read low",1
same,normalized growth,"S. cerevisiae deletion strains, locus YGR135W, strain pre9, active compounds read low",1.03
same,normalized growth,"S. cerevisiae deletion strains, locus YGR252W, strain gcn5, active compounds read low",1.02
same,normalized growth,"S. cerevisiae deletion strains, locus YHR079C, strain IRE1 (second series), active compounds read low",1.03
same,normalized growth,"S. cerevisiae deletion strains, locus YHR094C, strain hxt1, active compounds read low",1.03
same,normalized growth,"S. cerevisiae deletion strains, locus YHR129C, strain ARP1, active compounds read low",1
same,normalized growth,"S. cerevisiae deletion strains, locus YHR200W, strain rpn10, active compounds read low",1.02
same,normalized growth,"S. cerevisiae deletion strains, locus YIL066C, strain RNR3, active compounds read low",0.997
same,normalized growth,"S. cerevisiae deletion strains, locus YIL073C, strain SPO22, active compounds read low",1.05
same,normalized growth,"S. cerevisiae deletion strains, locus YIL125W, strain kgd1, active compounds read low",1.01
same,normalized growth,"S. cerevisiae deletion strains, locus YIR030C, strain dcg1, active compounds read low",1.02
same,normalized growth,"S. cerevisiae deletion strains, locus YJL095W, strain BCK1, active compounds read low",1.03
same,normalized growth,"S. cerevisiae deletion strains, locus YJL134W, strain LCB3, active compounds read low",1.01
same,normalized growth,"S. cerevisiae deletion strains, locus YJL168C, strain set2, active compounds read low",1.02
same,normalized growth,"S. cerevisiae deletion strains, locus YJL187C, strain SWE1 (second series), active compounds read low",1.02
same,normalized growth,[3],0.983
same,normalized growth,[4],1.02
same,normalized growth,"S. cerevisiae deletion strains, locus YKL009W, strain mrt4, active compounds read low",1
same,normalized growth,"S. cerevisiae deletion strains, locus YKL068W, active compounds read low",1.01
same,normalized growth,"S. cerevisiae deletion strains, locus YKL085W, strain MDH1 (second series), active compounds read low",0.996
same,normalized growth,"S. cerevisiae deletion strains, locus YKL085W, strain MDH1, active compounds read low",0.996
same,normalized growth,"S. cerevisiae deletion strains, locus YKL190W, strain CNB1, active compounds read low",1
same,normalized growth,"S. cerevisiae deletion strains, locus YKR001C, strain vps1, active compounds read low",1.03
same,normalized growth,[5],1
same,normalized growth,"S. cerevisiae deletion strains, locus YLR058C, strain SHM2, active compounds read low",1
same,normalized growth,"S. cerevisiae deletion strains, locus YLR102C, strain apc9, active compounds read low",1.01
same,normalized growth,[6],0.97
same,normalized growth,"S. cerevisiae deletion strains, locus YLR268W, strain sec22, active compounds read low",1.02
same,normalized growth,"S. cerevisiae deletion strains, locus YLR342W, strain FKS1 (second series), active compounds read low",0.998
same,normalized growth,"S. cerevisiae deletion strains, locus YLR371W, strain rom2, active compounds read low",1.02
same,normalized growth,"S. cerevisiae deletion strains, locus YLR418C, strain cdc73, active compounds read low",1.05
same,normalized growth,"S. cerevisiae deletion strains, locus YML016C, strain PPZ1, active compounds read low",0.999
same,normalized growth,"S. cerevisiae deletion strains, locus YML032C, strain rad52, active compounds read low",1.02
same,normalized growth,"S. cerevisiae deletion strains, locus YML124C, strain tub3, active compounds read low",1.01
same,normalized growth,"S. cerevisiae deletion strains, locus YMR078C, strain ctf18, active compounds read low",1.01
same,normalized growth,"S. cerevisiae deletion strains, locus YMR223W, strain ubp8, active compounds read low",1.02
same,normalized growth,[7],0.998
same,normalized growth,"S. cerevisiae deletion strains, locus YNL067W, strain RPL9B, active compounds read low",1.02
same,normalized growth,"S. cerevisiae deletion strains, locus YNL128W, strain TEP1, active compounds read low",1
same,normalized growth,"S. cerevisiae deletion strains, locus YNL233W, strain BNI4, active compounds read low",1.05
same,normalized growth,"S. cerevisiae deletion strains, locus YNL250W, strain rad50, active compounds read low",1.01
same,normalized growth,"S. cerevisiae deletion strains, locus YNL271C, strain bni1, active compounds read low",1.02
same,normalized growth,"S. cerevisiae deletion strains, locus YNL298W, strain CLA4, active compounds read low",1.01
same,normalized growth,"S. cerevisiae deletion strains, locus YNL307C, strain MCK1, active compounds read low",1.01
same,normalized growth,"S. cerevisiae deletion strains, locus YNR052C, strain pop2, active compounds read low",1.03
same,normalized growth,"S. cerevisiae deletion strains, locus YOL006C, strain TOP1, active compounds read low",0.976
same,normalized growth,"S. cerevisiae deletion strains, locus YOL012C, strain htz1",1.07
same,normalized growth,"S. cerevisiae deletion strains, locus YOL147C, strain pex11, active compounds read low",1.01
same,normalized growth,"S. cerevisiae deletion strains, locus YOR061W, strain CKA2, active compounds read low",1
same,normalized growth,"S. cerevisiae deletion strains, locus YOR069W, strain VPS5, active compounds read low",1
same,normalized growth,"S. cerevisiae deletion strains, locus YOR136W, strain idh2, active compounds read low",1.01
same,normalized growth,"S. cerevisiae deletion strains, locus YOR144C, strain elg1, active compounds read low",1.01
same,normalized growth,"S. cerevisiae deletion strains, locus YOR184W, strain ser1, active compounds read low",1
same,normalized growth,"S. cerevisiae deletion strains, locus YOR316C, strain cot1, active compounds read low",1.01
same,normalized growth,"S. cerevisiae deletion strains, locus YPR119W, strain clb2, active compounds read low",1.02
same,normalized growth,"S. cerevisiae deletion strains, locus YPR141C, strain kar3, active compounds read low",1.02
same,normalized growth,"S. cerevisiae deletion strains, locus YPR163C, strain tif3, active compounds read low",1.01
same,normalized growth,"S. cerevisiae deletion strains, locus YPR167C, strain met16, active compounds read low",1.02
same,normalized growth,"S. cerevisiae deletion strains, strain wtn01, active compounds read low",0.994
